According to PubChem BioAssay (Tox21):
Where “and” joins values, the source holds several entries; their conditions need not be identical. Equal entries are not always repeated. Records with an inconclusive call do not appear. Some compounds were tested as several samples or in several runs, with calls that do not always agree. Calls of active or inactive are those of the source. Unless noted, calls come from the whole dose curve; as a rule, active = well fitted curve in the direction sought with a large enough effect in the repeat runs; inconclusive = weak or mixed curves; inactive = no such curve, though single readings can be large; an effect the other way counts as inactive or inconclusive.

Columns and labels:
[1] = biological target: Aryl hydrocarbon receptor (Homo sapiens) (UniProt P35869); assay: qHTS assay to identify small molecule that activate the aryl hydrocarbon receptor (AhR) signaling pathway (AID 743085); note: nearly all actives have a fitted effect of over 15% in size; note: potency is the fitted concentration of half-maximal effect;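 for activation: HG2L7.5c1 human HepG2 liver cells with stably integrated DRE-driven firefly reporter; series mostly up to about 70 µM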
Procedure, shortened: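 Luminescence (ONE-Glo) from a dioxin-responsive-element luciferase reporter in HG2L7.5c1 HepG2 cells after 24 hr compound exposure at 37C; viability measured by CellTiter-Fluor fluorescence beforehand.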

[2] = qHTS assay to identify small molecule that activate the aryl hydrocarbon receptor (AhR) signaling pathway - cell viability counter screen (AID 743086); note: nearly all actives have a fitted effect of over 45% in size; note: potency is the fitted concentration of half-maximal effect
Procedure, shortened: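 HepG2-AhR-luc (HG2L7.5c1) cells, 4000/well, treated 24 h at 37 C with compound; viability measured as CellTiter-Fluor fluorescence after 30 min in the same wells as the luciferase read.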

[3] = qHTS assay to identify small molecule antagonists of the peroxisome proliferator-activated receptor gamma (PPARg) signaling pathway - cell viability counter screen (AID 743194); note: nearly all actives have a fitted effect of over 55% in size; note: potency is the fitted concentration of half-maximal effect
Procedure, shortened: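 Cytotoxicity counter screen in PPARg-bla HEK293H cells, same wells as reporter assay. Compounds plus 50 nM rosiglitazone (final) for 17 h at 37 C, then viability read by CellTiter-Glo luminescence.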

[4] = qHTS assay to identify small molecule agonists of the peroxisome proliferator-activated receptor delta (PPARd) signaling pathway - cell viability counter screen (AID 743211); note: nearly all actives have a fitted effect of over 55% in size; note: potency is the fitted concentration of half-maximal effect
Procedure, shortened: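 Viability was measured as CellTiter-Glo luminescence (30 min, room temperature) in the same wells as the beta-lactamase readout. GeneBLAzer PPARd UAS-bla HEK293H cells received compound after 5 h plating and were incubated 17 h at 37 C.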

[5] = biological target: Peroxisome proliferator-activated receptor delta (Homo sapiens) (UniProt Q03181); assay: qHTS assay to identify small molecule antagonists of the peroxisome proliferator-activated receptor delta (PPARd) signaling pathway (AID 743215; active = well fitted inhibition curve with a large enough effect in the signal ratio in the repeat runs, not every such curve was filed as active; the % refers to the signal ratio;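 note: cells stimulated with agonist L165041 at 300 nM final during compound exposure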; note: potency is the fitted concentration of half-maximal effect)
Procedure, shortened: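 PPARd-bla HEK293H cells (UAS-bla reporter) preincubated 5 h, then given compound plus 300 nM final L165041 agonist for 17 h at 37 C. Beta-lactamase activity read by LiveBLAzer B/G FRET substrate fluorescence after 2 h at room temperature.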

[6] = qHTS assay to identify small molecule agonists of the farnesoid-X-receptor (FXR) signaling pathway - cell viability counter screen (AID 743218); note: nearly all actives have a fitted effect of over 45% in size; note: potency is the fitted concentration of half-maximal effect
Procedure, shortened: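 FXR-UAS-bla HEK 293T cells exposed to compounds for 16 h at 37C. Cytotoxicity read in the same wells by CellTiter-Glo luminescence after 30 min at room temperature, following the beta-lactamase FRET read.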

[7] = biological target: Bile acid receptor (Homo sapiens) (UniProt Q96RI1); assay: qHTS assay to identify small molecule agonists of the farnesoid-X-receptor (FXR) signaling pathway (AID 743220; active = well fitted activation curve with a large enough effect in the signal ratio in the repeat runs, not every such curve was filed as active; the % refers to the signal ratio)
Procedure, shortened: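 Beta-lactamase reporter under UAS control in GeneBLAzer FXR HEK 293T cells (5000/well) measured with LiveBLAzer FRET substrate after 2 h at room temperature. Compound exposure lasted 16 h at 37C.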

[8] = qHTS assay to identify small molecule antagonists of the farnesoid-X-receptor (FXR) signaling pathway - cell viability counter screen (AID 743221; active = well fitted cell-killing curve with a large enough effect in the repeat runs, not every such curve was filed as active; note: nearly all actives have a fitted effect of over 50% in size; note: potency is the fitted concentration of half-maximal effect)
Procedure, shortened: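 Cytotoxicity counter screen run in the FXR-bla reporter wells: HEK 293T cells exposed to compound with 50 uM (final) chenodeoxycholic acid for 16 h, 37 C, then viability measured by CellTiter-Glo luminescence after 30 min, room temperature.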

[9] = qHTS assay for small molecule agonists of the antioxidant response element (ARE) signaling pathway - cell viability counter screen (AID 743203; calls by dose curve; note: nearly all actives have a fitted effect of over 55% in size; note: potency is the fitted concentration of half-maximal effect)
Procedure, shortened: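 ARE-bla HepG2 cells were plated, rested 5 h at 37C/5% CO2, then exposed to compounds in DMSO for 16 h. Viability was read as CellTiter-Glo luminescence after 30 min at room temperature, in the same wells as the ARE screen.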

[10] = qHTS assay to identify small molecule antagonists of the peroxisome proliferator-activated receptor delta (PPARd) signaling pathway - cell viability counter screen (AID 743213); note: nearly all actives have a fitted effect of over 50% in size; note: potency is the fitted concentration of half-maximal effect
Procedure, shortened: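 Luminescence from CellTiter-Glo, added after the bla read and incubated 30 min at room temperature, gives viability of HEK293H PPARd-bla cells exposed to compounds for 17 h at 37 C with 300 nM L165041.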

[11] = qHTS assay to identify small molecule agonists of the vitamin D receptor (VDR) signaling pathway - cell viability counter screen (AID 743224); note: nearly all actives have a fitted effect of over 50% in size; note: potency is the fitted concentration of half-maximal effect
Procedure, shortened: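 VDR-bla cells, 4 h after plating, exposed to compounds for 16 h at 37C; viability then read in the same wells as CellTiter-Glo luminescence after 30 min at room temperature, following the bla FRET read.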

[12] = qHTS assay for small molecule activators of the heat shock response signaling pathway (AID 743210; active = well fitted activation curve with a large enough effect in the signal ratio in the repeat runs, with a control signal flat, not every such curve was filed as active; the % refers to the signal ratio;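 note: HeLa cells with beta-lactamase reporter driven by heat shock elements; series mostly up to about 63 µM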)
Procedure, shortened: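 Quantitative high-throughput format using an engineered HeLa line in which heat shock response elements drive beta-lactamase; after 5 h with compound, cells received a B/G FRET substrate and fluorescence was read.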

[13] = biological target: Peroxisome proliferator-activated receptor delta (Homo sapiens) (UniProt Q03181); assay: qHTS assay to identify small molecule agonists of the peroxisome proliferator-activated receptor delta (PPARd) signaling pathway (AID 743212; calls by dose curve)
Procedure, shortened: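 Quantitative high-throughput agonist screen in a HEK293H beta-lactamase reporter line under UAS control. Compounds in DMSO, at 37 C. Fluorescence read after 2 h with FRET substrate at room temperature.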

[14] = biological target: Vitamin D3 receptor (Homo sapiens) (UniProt P11473); assay: qHTS assay to identify small molecule antagonists of the vitamin D receptor (VDR) signaling pathway (AID 743223; active = well fitted inhibition curve with a large enough effect in the signal ratio in the repeat runs, not every such curve was filed as active; the % refers to the signal ratio; note: potency is the fitted concentration of half-maximal effect)
Procedure, shortened: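 Antagonist mode: compound added to VDR-bla cells alongside agonist 1alpha,25-dihydroxyvitamin D3 (3 nM final), incubation 16 h at 37C. Read-out is LiveBLAzer FRET fluorescence, 2 h at room temperature.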

[15] = biological target: Bile acid receptor (Homo sapiens) (UniProt Q96RI1); assay: qHTS assay to identify small molecule antagonists of the farnesoid-X-receptor (FXR) signaling pathway (AID 743217; active = well fitted inhibition curve with a large enough effect in the signal ratio in the repeat runs, not every such curve was filed as active; the % refers to the signal ratio)
Procedure, shortened: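 FXR-UAS-bla HEK 293T cells (beta-lactamase reporter) given compound plus chenodeoxycholic acid (50 uM final), 16 h at 37C. LiveBLAzer B/G FRET substrate added for 2 h at room temperature; fluorescence read.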

[16] = qHTS assay for small molecule agonists of the antioxidant response element (ARE) signaling pathway (AID 743202; active = well fitted activation curve with a large enough effect in the signal ratio in the repeat runs, not every such curve was filed as active; the % refers to the signal ratio)
Procedure, shortened: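 Agonist mode reporter screen: HepG2 cells with ARE-controlled beta-lactamase are incubated with test compounds for 16 h at 37 C, and beta-lactamase activity is measured as fluorescence of cleaved B/G FRET substrate.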

[17] = qHTS assay for small molecule activators of the heat shock response signaling pathway - cell viability counter screen (AID 743209); note: nearly all actives have a fitted effect of over 50% in size
Procedure, shortened: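 HSE-bla HeLa cells plated overnight, then exposed to Tox21 compounds (23 nL in DMSO) for 5 h at 37 C. After the bla reporter read, CellTiter-Glo was added in the same wells and luminescence read after 30 min at room temperature.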

[18] = biological target: Vitamin D3 receptor (Homo sapiens) (UniProt P11473); assay: qHTS assay to identify small molecule agonists of the vitamin D receptor (VDR) signaling pathway (AID 743222; calls by dose curve; note: potency is the fitted concentration of half-maximal effect)
Procedure, shortened: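 VDR-bla cells plated 4 h at 37 C, then exposed to compounds for 16 h at 37 C. Beta-lactamase reporter activity measured by fluorescence after 2 h room-temperature loading with LiveBLAzer B/G FRET substrate.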

Measured: Potency

Sequence of Bile acid receptor (Homo sapiens) (Q96RI1 whole entry, looked up): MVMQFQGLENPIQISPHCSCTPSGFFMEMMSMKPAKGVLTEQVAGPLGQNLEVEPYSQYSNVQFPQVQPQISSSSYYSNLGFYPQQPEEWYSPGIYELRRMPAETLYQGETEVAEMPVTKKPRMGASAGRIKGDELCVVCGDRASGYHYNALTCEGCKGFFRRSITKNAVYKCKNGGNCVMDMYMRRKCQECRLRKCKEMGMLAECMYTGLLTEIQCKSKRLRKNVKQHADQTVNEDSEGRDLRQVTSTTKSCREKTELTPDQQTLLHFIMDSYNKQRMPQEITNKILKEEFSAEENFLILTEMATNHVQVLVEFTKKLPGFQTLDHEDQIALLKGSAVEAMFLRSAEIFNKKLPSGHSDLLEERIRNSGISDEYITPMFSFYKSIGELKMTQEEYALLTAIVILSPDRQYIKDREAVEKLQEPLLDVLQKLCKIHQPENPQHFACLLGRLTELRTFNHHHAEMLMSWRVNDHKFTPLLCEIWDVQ
Sequence of Peroxisome proliferator-activated receptor delta (Homo sapiens) (Q03181 whole entry, looked up): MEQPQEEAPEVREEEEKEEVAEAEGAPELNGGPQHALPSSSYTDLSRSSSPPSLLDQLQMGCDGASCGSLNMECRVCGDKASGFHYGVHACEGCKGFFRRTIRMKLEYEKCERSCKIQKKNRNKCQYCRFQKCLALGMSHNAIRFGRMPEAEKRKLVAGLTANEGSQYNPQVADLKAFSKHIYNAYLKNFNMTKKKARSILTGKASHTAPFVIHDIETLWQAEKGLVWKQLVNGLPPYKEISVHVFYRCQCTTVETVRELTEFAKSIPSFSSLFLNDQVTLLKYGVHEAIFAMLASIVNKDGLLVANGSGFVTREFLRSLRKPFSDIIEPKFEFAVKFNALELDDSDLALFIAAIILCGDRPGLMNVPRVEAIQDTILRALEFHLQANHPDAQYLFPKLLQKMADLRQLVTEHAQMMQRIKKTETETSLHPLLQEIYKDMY
Sequence of Aryl hydrocarbon receptor (Homo sapiens) (P35869 whole entry, looked up): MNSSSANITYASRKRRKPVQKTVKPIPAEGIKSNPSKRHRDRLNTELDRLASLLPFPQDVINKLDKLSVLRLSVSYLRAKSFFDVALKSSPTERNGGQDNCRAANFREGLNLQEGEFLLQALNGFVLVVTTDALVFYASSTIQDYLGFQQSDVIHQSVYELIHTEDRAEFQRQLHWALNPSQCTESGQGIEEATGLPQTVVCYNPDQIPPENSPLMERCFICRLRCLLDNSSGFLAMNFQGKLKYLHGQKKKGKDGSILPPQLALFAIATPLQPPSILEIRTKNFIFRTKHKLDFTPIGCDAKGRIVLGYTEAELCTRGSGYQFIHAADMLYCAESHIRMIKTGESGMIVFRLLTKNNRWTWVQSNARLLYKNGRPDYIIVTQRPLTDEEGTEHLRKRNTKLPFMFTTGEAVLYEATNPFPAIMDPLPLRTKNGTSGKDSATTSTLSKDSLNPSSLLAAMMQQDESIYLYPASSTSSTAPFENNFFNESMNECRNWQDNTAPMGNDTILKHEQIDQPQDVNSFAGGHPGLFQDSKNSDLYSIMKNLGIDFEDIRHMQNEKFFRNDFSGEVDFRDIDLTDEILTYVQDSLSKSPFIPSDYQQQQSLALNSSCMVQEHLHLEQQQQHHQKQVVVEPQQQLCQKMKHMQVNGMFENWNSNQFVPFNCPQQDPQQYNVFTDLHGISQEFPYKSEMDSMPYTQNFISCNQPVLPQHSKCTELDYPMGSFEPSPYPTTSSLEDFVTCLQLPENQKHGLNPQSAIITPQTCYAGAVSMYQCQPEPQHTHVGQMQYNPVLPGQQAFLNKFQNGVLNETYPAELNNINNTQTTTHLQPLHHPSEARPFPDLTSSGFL
Sequence of Vitamin D3 receptor (Homo sapiens) (P11473 whole entry, looked up): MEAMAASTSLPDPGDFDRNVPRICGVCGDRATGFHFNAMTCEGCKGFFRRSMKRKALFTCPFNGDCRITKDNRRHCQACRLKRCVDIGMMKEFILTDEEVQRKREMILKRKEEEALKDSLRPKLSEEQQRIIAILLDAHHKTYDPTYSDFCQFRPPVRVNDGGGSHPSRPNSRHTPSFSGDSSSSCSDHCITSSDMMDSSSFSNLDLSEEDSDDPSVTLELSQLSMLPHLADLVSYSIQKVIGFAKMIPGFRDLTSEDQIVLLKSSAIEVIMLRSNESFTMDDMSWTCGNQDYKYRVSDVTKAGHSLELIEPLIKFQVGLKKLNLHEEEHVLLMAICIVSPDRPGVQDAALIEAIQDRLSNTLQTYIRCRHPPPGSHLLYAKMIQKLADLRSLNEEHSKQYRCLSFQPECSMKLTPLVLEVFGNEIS

CCCCCCCCCCCCCCCC[N+](C)(C)CCN(Cc1ccc(OC)cc1)c1ncccn1
active: [3] 26.6 µM | [4] 13.3 µM | [6] 29.8 µM | [8] 26.6 µM
inactive: [1] | [2] | [5] | [7]

O=C(Nc1cccc(C(F)(F)F)c1)c1cc(Br)cc(Br)c1O
inactive: [1] | [2]
active: [3] 0.389 µM | [9] 10.9 µM | [4] 6.16 µM | [10] 6.92 µM | [6] 4.36 µM | [8] 11 µM | [11] 2.19 µM

Cc1cccc(CN2CCN(C(c3ccccc3)c3ccc(Cl)cc3)CC2)c1 (stereo not drawn)
inactive: [1] | [2] | [3] | [9] | [12] | [13] | [10] | [5] | [8]
active: [4] 26.6 µM | [6] 29.8 µM

Cc1cc(CCN2CCN(c3nsc4ccccc34)CC2)cc2c1NC(=O)CC2(C)C
inactive: [1]
active: [2] 27.3 µM | [3] 19.5 µM | [9] 21.7 µM | [5] 19.5 µM | [6] 21.9 µM | [8] 38.9 µM | [11] 17.4 µM

CC(C)c1ccc2c(c1)CC[C@H]1[C@](C)(CN)CCC[C@]21C
active: [2] 54.5 µM | [3] 11 µM | [9] 6.86 µM | [4] 11 µM | [6] 12.3 µM | [8] 54.9 µM | [14] 49 µM | [11] 17.4 µM
inactive: [1]

CCc1cc(Cc2cc(CC)cc(C(C)(C)C)c2O)c(O)c(C(C)(C)C)c1
active: [3] 6.92 µM | [9] 21.7 µM | [4] 7.76 µM | [10] 6.92 µM | [6] 11 µM | [8] 11 µM | [14] 17.4 µM | [11] 6.17 µM
inactive: [1] | [2]

C[C@@H](NCCCc1cccc(C(F)(F)F)c1)c1cccc2ccccc12
inactive: [1] | [7]
active: [2] 29.8 µM | [3] 26.6 µM | [9] 29.8 µM | [4] 11.9 µM | [5] 29.8 µM | [6] 29.8 µM | [11] 29.8 µM

C[C@H](CCC(=O)O)[C@H]1CC[C@H]2[C@@H]3CC[C@@H]4C[C@H](O)CC[C@]4(C)[C@H]3CC[C@]12C
active: [3] 21.8 µM and 49 µM | [11] 24.5 µM
inactive and 43.6 µM (active): [8]
inactive and 54.9 µM (active): [4]
inactive: [1] | [2] | [5] | [15]

CCCN(CCC)C(=O)C(CCC(=O)OCCCN1CCN(CCOC(=O)Cc2c(C)n(C(=O)c3ccc(Cl)cc3)c3ccc(OC)cc23)CC1)NC(=O)c1ccccc1 (stereo not drawn)
active: [1] 29.8 µM | [2] 21.1 µM | [10] 21.1 µM | [5] 26.6 µM | [6] 16.8 µM | [8] 26.6 µM
inactive: [16] | [9] | [7]

CN(C)c1ccc(C2(c3ccc(N(C)C)cc3)OC(=O)c3cc(N(C)C)ccc32)cc1
inactive: [1] | [2] | [3] | [9] | [17] | [10] | [6] | [8] | [14] | [11]

CS(=O)(=O)CCNCc1ccc(-c2ccc3ncnc(Nc4ccc(OCc5cccc(F)c5)c(Cl)c4)c3c2)o1
active: [3] 15 µM | [9] 26.6 µM | [4] 9.44 µM | [6] 10.6 µM | [8] 26.6 µM | [11] 29.8 µM
inactive: [1] | [2]

N/C(=N\N=C\c1ccc(Cl)cc1)N/N=C/c1ccc(Cl)cc1
active: [1] 13.3 µM | [3] 21.1 µM | [9] 29.8 µM | [11] 26.6 µM
inactive: [2] | [4] | [15] | [7] | [8] | [18]

CSc1ccc2c(c1)C(N1CCN(C)CC1)Cc1ccccc1S2 (stereo not drawn)
active: [2] 29.8 µM | [3] 18.8 µM | [4] 29.8 µM | [10] 16.8 µM | [6] 26.6 µM | [11] 23.7 µM
inactive: [1] | [12] | [15] | [7]

CCN(Cc1cccnc1)C(=O)c1cccc(Cl)c1[C@]1(C)C(=O)N(Cc2ccc(OC)cc2OC)c2ccc(Cl)cc21
active: [2] 11.4 µM | [9] 5.09 µM | [4] 4.08 µM | [10] 5.13 µM | [6] 3.63 µM | [8] 11.5 µM | [18] 45.8 µM
inactive: [1] | [17]
